Test results as given in PMC5700166.
Residue numbers refer to the chain shown, from its start.

Experiments:
Test in all cases: protein-binding microarray (PBM); PBM: ~300 nM protein, 6 mM HEPES pH 7.8, 80 mM KCl, 0.5 mM EDTA, 0.5 mM EGTA, 6% glycerol, 35 ng/ul poly-dIdC, 1% milk, 1 h, room temperature; Ap Aiptasia and Nv Nematostella (sea anemones) / Co Capsaspora / Aq Amphimedon (sponge) / Dm Drosophila / Hu human; RHD is the Rel homology domain; high values mean tight binding
Conditions in all cases: dsDNA, one strand shown
[1] = molecular target: T1, GST-Ap-NF-kB RHD (Exaiptasia pallida (Aiptasia), UniProt A0A913YAJ5 2-422)
T1 sequence: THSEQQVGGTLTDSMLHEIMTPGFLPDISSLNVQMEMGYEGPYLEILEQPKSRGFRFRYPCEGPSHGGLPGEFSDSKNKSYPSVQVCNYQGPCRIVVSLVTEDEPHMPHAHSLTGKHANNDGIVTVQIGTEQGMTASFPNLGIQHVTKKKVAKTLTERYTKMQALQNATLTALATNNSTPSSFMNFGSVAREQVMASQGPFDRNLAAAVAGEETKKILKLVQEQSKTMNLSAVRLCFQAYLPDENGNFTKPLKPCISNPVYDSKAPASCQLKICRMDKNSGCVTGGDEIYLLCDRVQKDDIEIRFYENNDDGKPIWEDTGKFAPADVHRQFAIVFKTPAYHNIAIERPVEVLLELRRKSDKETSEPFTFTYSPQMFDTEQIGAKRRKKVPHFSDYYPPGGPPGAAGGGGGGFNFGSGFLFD

[2] = molecular target: T2, GST-Nv-NF-kB (Cys allele) (Nematostella vectensis, UniProt E5G601 2-411)
T2 sequence: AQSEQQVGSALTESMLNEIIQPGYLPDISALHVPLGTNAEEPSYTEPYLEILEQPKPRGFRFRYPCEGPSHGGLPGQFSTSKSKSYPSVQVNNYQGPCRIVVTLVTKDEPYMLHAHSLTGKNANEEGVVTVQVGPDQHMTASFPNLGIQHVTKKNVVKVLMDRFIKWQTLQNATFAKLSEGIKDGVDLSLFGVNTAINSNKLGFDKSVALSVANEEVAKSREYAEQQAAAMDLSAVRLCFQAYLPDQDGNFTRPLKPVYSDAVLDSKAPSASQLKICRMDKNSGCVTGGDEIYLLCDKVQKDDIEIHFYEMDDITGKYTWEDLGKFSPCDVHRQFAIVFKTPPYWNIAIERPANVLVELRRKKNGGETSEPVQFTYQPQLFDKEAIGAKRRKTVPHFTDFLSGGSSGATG

[3] = molecular target: T3, GST-Co-NF-kB (Capsaspora owczarzaki, UniProt F1ARL5 200-546)
T3 sequence: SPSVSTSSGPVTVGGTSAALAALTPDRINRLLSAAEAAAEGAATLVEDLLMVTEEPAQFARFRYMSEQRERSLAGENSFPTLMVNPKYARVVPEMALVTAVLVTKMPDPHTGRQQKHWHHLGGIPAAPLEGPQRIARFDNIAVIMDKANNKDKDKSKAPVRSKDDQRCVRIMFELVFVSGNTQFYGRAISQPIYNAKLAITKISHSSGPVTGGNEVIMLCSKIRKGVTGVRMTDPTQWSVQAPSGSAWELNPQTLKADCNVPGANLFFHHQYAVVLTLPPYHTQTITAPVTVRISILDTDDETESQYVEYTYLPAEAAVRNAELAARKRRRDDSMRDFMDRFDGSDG

[4] = molecular target: T4, GST-Dm-Relish (Drosophila melanogaster, UniProt Q94527 99-473)
T4 sequence: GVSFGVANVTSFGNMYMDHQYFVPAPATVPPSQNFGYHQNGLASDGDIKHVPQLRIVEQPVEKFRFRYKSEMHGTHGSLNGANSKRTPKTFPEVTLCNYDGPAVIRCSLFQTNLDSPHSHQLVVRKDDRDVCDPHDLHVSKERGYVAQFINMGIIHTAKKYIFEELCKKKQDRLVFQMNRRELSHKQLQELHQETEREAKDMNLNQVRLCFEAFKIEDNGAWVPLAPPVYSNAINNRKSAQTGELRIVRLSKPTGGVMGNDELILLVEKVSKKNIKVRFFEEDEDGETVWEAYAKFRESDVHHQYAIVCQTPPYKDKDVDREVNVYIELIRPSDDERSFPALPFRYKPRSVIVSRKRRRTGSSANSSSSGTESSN

[5] = molecular target: T5, GST-Aq-NF-kB (Amphimedon queenslandica, UniProt A9Y5G7 2-389)
T5 sequence: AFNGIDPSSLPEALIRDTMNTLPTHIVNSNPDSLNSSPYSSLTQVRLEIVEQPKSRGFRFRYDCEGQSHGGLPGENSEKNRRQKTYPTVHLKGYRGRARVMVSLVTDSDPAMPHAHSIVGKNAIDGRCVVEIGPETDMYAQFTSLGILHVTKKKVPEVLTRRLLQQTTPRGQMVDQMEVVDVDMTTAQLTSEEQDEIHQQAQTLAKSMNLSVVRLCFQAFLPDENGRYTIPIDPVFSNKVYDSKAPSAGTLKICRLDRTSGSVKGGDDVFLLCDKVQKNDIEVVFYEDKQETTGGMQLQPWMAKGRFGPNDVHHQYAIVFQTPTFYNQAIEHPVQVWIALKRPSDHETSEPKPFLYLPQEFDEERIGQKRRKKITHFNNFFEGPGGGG

[6] = molecular target: GST-Hu-p50 (Homo sapiens, UniProt P19838 7-356)
Sequence of GST-Hu-p50 (P19838 7-356): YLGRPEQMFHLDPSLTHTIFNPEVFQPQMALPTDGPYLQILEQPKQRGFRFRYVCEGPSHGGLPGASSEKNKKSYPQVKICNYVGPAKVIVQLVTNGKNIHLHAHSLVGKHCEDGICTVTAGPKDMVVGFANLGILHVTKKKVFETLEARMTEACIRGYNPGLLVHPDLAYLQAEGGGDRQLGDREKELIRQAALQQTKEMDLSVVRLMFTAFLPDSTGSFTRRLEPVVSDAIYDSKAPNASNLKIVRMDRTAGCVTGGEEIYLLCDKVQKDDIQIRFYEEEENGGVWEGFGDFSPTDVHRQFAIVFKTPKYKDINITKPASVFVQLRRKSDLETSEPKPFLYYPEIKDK

[7] = molecular target: T6, GST-Nv-NF-kB (Ser allele) (Nematostella vectensis, UniProt A7UNT2 2-411)
T6 sequence: T2 sequence with Q21R, C66S, S207N, E215Q, V217A, E225K, A268E, D399E

Row | Sequence | binding signal [1] [z-score] | binding signal [2] [z-score] | binding signal [3] [z-score] | binding signal [4] [z-score] | binding signal [5] [z-score] | binding signal [6] [z-score] | binding signal [7] [z-score]
1 | CCGATTAACATCAGGGATACACCTGATGTTAATCGGGTCTTGATTCGCTTGACGCTGCTG | 2.29 | 1.83 | 1.56 | 2.76 | 3.45 | 2.49 | –
2 | CCGATTAACATCAGGAAATACCCTGATGTTAATCGGGTCTTGATTCGCTTGACGCTGCTG | 6.05 | 8.7 | 1.14 | 7.3 | 9.37 | 6.12 | –
3 | CCGATTAACATCAAAAACTTTCCTGATGTTAATCGGGTCTTGATTCGCTTGACGCTGCTG | – | – | – | 2.34 | 2.68 | 1.25 | 1.54
4 | CCGATTAACATCAAGAATTTTCCTGATGTTAATCGGGTCTTGATTCGCTTGACGCTGCTG | – | – | – | – | 1.12 | 1.25 | 1.03
5 | CCGATTAACATCAGGGAGTACACTGATGTTAATCGGGTCTTGATTCGCTTGACGCTGCTG | 1.96 | – | 1.03 | 1.58 | 1.84 | 1.1 | –
6 | CCGATTAACATCACCAAAATTCCTGATGTTAATCGGGTCTTGATTCGCTTGACGCTGCTG | – | – | – | 1.01 | 1.17 | 1.51 | 1.17
7 | CCGATTAACATCAAAATTTTTCCTGATGTTAATCGGGTCTTGATTCGCTTGACGCTGCTG | – | – | 1.06 | 2.86 | 1.46 | 1.87 | 1.42
8 | CCGATTAACATCAAGGGCTTTCCTGATGTTAATCGGGTCTTGATTCGCTTGACGCTGCTG | 1.28 | – | – | 2.98 | 3.6 | 1.47 | –
9 | CCGATTAACATCAAAATTTGCCCTGATGTTAATCGGGTCTTGATTCGCTTGACGCTGCTG | – | – | 1.18 | – | 1.61 | 1.54 | 1.28
10 | CCGATTAACATCAGCCCCGGTGTTGATGTTAATCGGGTCTTGATTCGCTTGACGCTGCTG | 2.1 | – | 1.61 | – | 2.37 | 1.58 | –
11 | CCGATTAACATCAGGAAATTCCATGATGTTAATCGGGTCTTGATTCGCTTGACGCTGCTG | – | 1.06 | – | 1.68 | 3.91 | 1.1 | –
12 | CCGATTAACATCAGGAAATAACCTGATGTTAATCGGGTCTTGATTCGCTTGACGCTGCTG | – | 3.04 | – | 3.31 | 4.91 | 5.04 | 3.75
13 | CCGATTAACATCACTTCGGGAAATGATGTTAATCGGGTCTTGATTCGCTTGACGCTGCTG | – | 2.8 | 2.89 | – | 2.16 | 1.48 | 1.97
14 | CCGATTAACATCACCACCACCCCTGATGTTAATCGGGTCTTGATTCGCTTGACGCTGCTG | 1.55 | – | 2.34 | 1.39 | 1.75 | 2.36 | –
15 | CCGATTAACATCAAAAATTACCATGATGTTAATCGGGTCTTGATTCGCTTGACGCTGCTG | – | 1.73 | – | 3.14 | 1.73 | 2.52 | 3.14
16 | CCGATTAACATCAAAGTGGGAAATGATGTTAATCGGGTCTTGATTCGCTTGACGCTGCTG | – | 3.3 | 2.54 | – | 1.64 | 2.09 | 2.91
17 | CCGATTAACATCACCGGAAATTCTGATGTTAATCGGGTCTTGATTCGCTTGACGCTGCTG | – | 1.22 | – | 1.78 | 2.51 | 2.29 | 1.39
18 | CCGATTAACATCAAGGTTTTTCCTGATGTTAATCGGGTCTTGATTCGCTTGACGCTGCTG | – | – | – | 3.17 | 2.97 | 1.61 | 1.62
19 | CCGATTAACATCAATTCCCAAAATGATGTTAATCGGGTCTTGATTCGCTTGACGCTGCTG | – | 2.17 | 1.45 | 1.29 | 1.31 | 1.25 | 2.29
20 | CCGATTAACATCAAAAAAGTCCGTGATGTTAATCGGGTCTTGATTCGCTTGACGCTGCTG | – | 1.12 | – | 4.7 | 3.69 | 1.4 | –
21 | CCGATTAACATCATTCCCGGAAATGATGTTAATCGGGTCTTGATTCGCTTGACGCTGCTG | – | 3.35 | 2.37 | 1.05 | 2.67 | 1.79 | 2.61
22 | CCGATTAACATCAGTGGGAAACATGATGTTAATCGGGTCTTGATTCGCTTGACGCTGCTG | – | 1.93 | 3.12 | – | 2.03 | 1.25 | 1.79
23 | CCGATTAACATCAAAATTTACCGTGATGTTAATCGGGTCTTGATTCGCTTGACGCTGCTG | – | 1.63 | 1.05 | 3.37 | 2.12 | 2.17 | 3.7
24 | CCGATTAACATCAAATTTTCCGGTGATGTTAATCGGGTCTTGATTCGCTTGACGCTGCTG | – | – | – | 1.54 | 2.04 | 1.95 | 1.67
25 | CCGATTAACATCAGACCCCCCCCTGATGTTAATCGGGTCTTGATTCGCTTGACGCTGCTG | 5.15 | – | 4.59 | 4.7 | 4.8 | 4.03 | –
26 | CCGATTAACATCAGAAATTGCCCTGATGTTAATCGGGTCTTGATTCGCTTGACGCTGCTG | – | 1.33 | – | – | 2.44 | 1.68 | –
27 | CCGATTAACATCAGGTTATTCCATGATGTTAATCGGGTCTTGATTCGCTTGACGCTGCTG | – | – | – | 2.41 | 1.85 | 3.32 | 2.28
